Data: PubChem BioAssay (NCI)
The panel holds about 83,000 compounds, 20% with a hit somewhere; the sample as a whole holds those more often.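 48-hour exposure, single concentration, 96-well plates; percent growth endpoint where 0 means no net growth. Active: below 10.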 A number with no mark means an inactive call. Activity calls are given as the source filed them.

How the values were obtained:
Assay in all cases: NCI-60 one-dose screen, 48 h (100 = growth as untreated, 0 = no growth, -100 = all killed)
Conditions in all cases: 10 µM unless noted
HCT-15 colon = tested on: HCT-15 colon
HT29 colon = tested on: HT29 colon
SNB-75 CNS = tested on: SNB-75 CNS
SNB-19 CNS = tested on: SNB-19 CNS
U251 CNS = tested on: U251 CNS
PC-3 prostate = tested on: PC-3 prostate
SK-MEL-5 melanoma = tested on: SK-MEL-5 melanoma
UACC-62 melanoma = tested on: UACC-62 melanoma
LOX IMVI melanoma = tested on: LOX IMVI melanoma
SK-MEL-28 melanoma = tested on: SK-MEL-28 melanoma
SK-MEL-2 melanoma = tested on: SK-MEL-2 melanoma
EKVX NSCLC = tested on: EKVX NSCLC
SN12C renal = tested on: SN12C renal
UO-31 renal = tested on: UO-31 renal
TK-10 renal = tested on: TK-10 renal
ACHN renal = tested on: ACHN renal
CAKI-1 renal = tested on: CAKI-1 renal
A498 renal = tested on: A498 renal
CCRF-CEM leukemia = tested on: CCRF-CEM leukemia
MOLT-4 leukemia = tested on: MOLT-4 leukemia

SMILES	growth (HCT-15 colon)	growth (HT29 colon)	growth (SNB-75 CNS)	growth (SNB-19 CNS)	growth (U251 CNS)	growth (PC-3 prostate)	growth (SK-MEL-5 melanoma)	growth (UACC-62 melanoma)	growth (LOX IMVI melanoma)	growth (SK-MEL-28 melanoma)	growth (SK-MEL-2 melanoma)	growth (EKVX NSCLC)	growth (SN12C renal)	growth (UO-31 renal)	growth (TK-10 renal)	growth (ACHN renal)	growth (CAKI-1 renal)	growth (A498 renal)	growth (CCRF-CEM leukemia)	growth (MOLT-4 leukemia)
O=C(Nc1nc2ccc([N+](=O)[O-])cc2s1)Nc1ccc(Cl)cc1Cl	49.1%	64.7%	-24.4% (active)	46.6%	11.4%	47.3%	27.5%	56%	34.8%	79.5%	65%	40.7%	29.4%	59.8%	40.9%	37.3%	57.2%	-0.785% (active)	42.1%	33.9%
CC(C)C[C@H](NC(=O)CNC(=O)C[C@H]1O[C@@H]2OC3(C)CC[C@H]4[C@H](C)CC[C@@H]([C@H]1C)[C@@]24O3)B(O)O	33.1%	-43.6% (active)	-34.8% (active)	28.2%	17.4%	9.34% (active)	-87.6% (active)	-81.2% (active)	-83.6% (active)	-34.4% (active)	-61.9% (active)	27.3%	-39.2% (active)	10.5%	12.1%	6.33% (active)	15.8%	21.1%	-12.4% (active)	7.31% (active)
CC(=O)Nc1ccc(S(=O)(=O)Nc2ccc(-c3ccc4c(c3)NC(=O)/C4=C\c3ccc[nH]3)cc2)cc1	98.3%	118%	108%	73%	89.2%	91.4%	92.6%	68.7%	85.2%	83.6%	93.8%	55.6%	100%	73.1%	69.3%	75.5%	76.7%	139%	80.2%	71.6%
COc1cc(NC(=O)C(C)C)ccc1C(=O)NC(=S)Nc1ccc(S(N)(=O)=O)cc1	108%	101%	95.5%	80.8%	72%	115%	114%	96.2%	102%	114%	97.4%	102%	100%	89.7%	94.6%	103%	96.7%	150%	97.5%	118%
COc1ccc2[nH]cc(-c3cc(N)n4nc(-c5c[nH]c6ccccc56)cc4n3)c2c1	-79.2% (active)	-63.8% (active)	82.1%	13.9%	-68.2% (active)	10.9%	-93.2% (active)	-81% (active)	-85.8% (active)	-99% (active)	-63.7% (active)	10.9%	49.1%	-74.9% (active)	-1.71% (active)	8.14% (active)	-59.5% (active)	-0.442% (active)	-20% (active)	-7.46% (active)
COc1cccc(/C=C/c2nc3ccccc3c(=O)n2CC(=O)Nc2ccccc2)c1	67.8%	58.5%	-35.9% (active)	40.4%	7.15% (active)	76.1%	73.6%	67.2%	26.8%	76.5%	81%	85.1%	17.6%	-24.8% (active)	11.7%	-15.6% (active)	72.3%	28%	90.1%	94.2%
Cn1cc(Nc2ncnc(-c3ccc(N4CCCC4)c(C#N)c3)n2)cn1	40.8%	74.6%	30.8%	92.4%	94.3%	78.8%	49%	59.4%	48.9%	88.3%	88.4%	95.3%	70.7%	41.9%	66.2%	52.3%	22.4%	42.6%	72.2%	65.5%
Cn1cc(-c2cc(N)n3nc(-c4c[nH]c5ccccc45)cc3n2)c2ccccc21	-68.5% (active)	-68.2% (active)	-46.8% (active)	-88.7% (active)	-93.1% (active)	-50.2% (active)	-92.5% (active)	-96.5% (active)	-78.2% (active)	-98.8% (active)	-88.2% (active)	-96.1% (active)	-85.5% (active)	-83.5% (active)	-93.4% (active)	-100% (active)	-100% (active)	-90.4% (active)	-20.6% (active)	9.25% (active)
COc1ccc2[nH]c(=O)c(CSc3ccccc3Nc3nccc(-c4ccc(Cl)cc4)n3)cc2c1	25.8%	17.3%	23.6%	56.8%	37.8%	38.5%	25.4%	52.6%	19.4%	74.1%	57.9%	60%	-2.68% (active)	45.8%	90.3%	31%	-1.64% (active)	85.8%	28.4%	-2.12% (active)
O=C1NC(=S)/C(=C/c2cn(-c3ccccc3)nc2-c2ccccc2)S1	20%	22.9%	80.7%	14.3%	14.6%	34.9%	-42.3% (active)	6.83% (active)	28.9%	20.5%	-4.17% (active)	2.24% (active)	16%	16.7%	34.3%	20.1%	28.3%	-4.62% (active)	30.9%	33.5%
CN(C)c1nc(NCCNS(=O)(=O)c2ccc(C(=O)/C=C/c3ccccc3)cc2)nc(N2CCOCC2)n1	-45.3% (active)	3.67% (active)	73.2%	77%	44%	59.6%	83.5%	72.8%	-63.1% (active)	88%	97.6%	77.6%	79.8%	70.9%	108%	87%	68.5%	77.2%	55.1%	13.9%
COc1cc(CNC(=O)C[C@H](C)CCC=C(C)C)ccc1OCc1cn(-c2ccc(Cl)cc2Cl)nn1	79.6%	82.3%	7.99% (active)	50%	54.4%	85%	60.4%	65.6%	80.7%	96.3%	71.7%	81.1%	64.8%	60.5%	68.7%	61.1%	31.8%	59%	116%	84%
COC(=O)c1cc(C(=O)C(F)(F)F)n2c3ccccc3c3ccccc3c12	93.8%	96.1%	6.37% (active)	67.8%	70.1%	66.8%	95.8%	69.3%	77.2%	111%	97.6%	78.3%	53.1%	39%	73.7%	18.2%	43.1%	120%	97.6%	97.4%
N#Cc1ccc(C(=O)NNC(=O)CSc2nc3sc4c(c3c(=O)n2-c2ccc(Cl)cc2)CCCC4)cc1	51.2%	56%	86.7%	51.5%	15.9%	67%	38.5%	4.59% (active)	39.7%	27.8%	94.2%	54.3%	41.7%	42.7%	115%	71.2%	53.1%	89.2%	48.9%	46.3%
COc1ccccc1NC(=O)N/N=C/c1c[nH]c2ccccc12	13.8%	4.72% (active)	20.8%	40.6%	20%	35.2%	4.48% (active)	20.3%	-51.2% (active)	44.2%	-24.9% (active)	12.3%	23.2%	39.1%	33.2%	25.8%	42%	60.6%	17.4%	7.13% (active)
